Reference: PubChem BioAssay AID720597 (Broad Institute, 2013)
Measured potencies and affinities stand elsewhere. The source made the active and inactive calls.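 How the source made its calls: active means fitted half-maximal dose no more than twice the top valid tested dose, for compounds that lower signal; inconclusive means fit invalid, or curve flat with activity between -70 and -30; inactive means potency past limit, curve flat within ±30, or signal increasing.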

What follows are compounds tested against NAD-dependent protein deacylase sirtuin-5, mitochondrial (Homo sapiens) (UniProt Q9NXA8) (assay: SIRT5 deacylase inhibitors, dose response, biochemical, fluorescence imaging, cherry-pick, set 6 (AID 720597;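 further: lower AMC signal can also come from blocking the trypsin step; 0% = median of neutral control wells and -100% = median of positive control wells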)). Conditions: Purified SirT5, succinyl-peptide-AMC/trypsin fluorescence; series mostly up to 15 µM; activity change, negative = inhibition: at the top concentration.
Sequence of NAD-dependent protein deacylase sirtuin-5, mitochondrial (Homo sapiens) (Q9NXA8 whole entry, looked up): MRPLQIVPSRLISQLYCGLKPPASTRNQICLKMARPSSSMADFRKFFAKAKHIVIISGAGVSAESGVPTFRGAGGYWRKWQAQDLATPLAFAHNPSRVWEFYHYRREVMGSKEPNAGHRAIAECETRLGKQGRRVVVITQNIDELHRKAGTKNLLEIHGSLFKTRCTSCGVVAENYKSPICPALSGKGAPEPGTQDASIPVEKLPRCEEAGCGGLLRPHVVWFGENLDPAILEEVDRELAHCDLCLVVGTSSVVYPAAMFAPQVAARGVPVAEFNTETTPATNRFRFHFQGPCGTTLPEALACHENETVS

Activity change, negative = inhibition, inactive:
C[C@@H]1CN([C@@H](C)CO)C(=O)c2cc(NS(=O)(=O)c3ccccc3)ccc2O[C@@H](C)CCCCO[C@@H]1CN(C)Cc1ccc(C(F)(F)F)cc1 16.1%
O=C(CCN1CCCCC1)N[C@H]1CC[C@@H](CC(=O)N2CCC(Cc3ccccc3)CC2)O[C@@H]1CO -14.1%
O=C1CNC[C@H]2[C@@H](c3ccc(C4=CCCC4)cc3)[C@H](CO)N12 34.8%
O=C(Nc1ccc2c(c1)OCO2)N[C@H]1CC[C@H](CCNC(=O)C2CC2)O[C@@H]1CO 22.9%
C[C@@H]1CN([C@H](C)CO)C(=O)c2cccc(NC(=O)C3CCCCC3)c2O[C@@H]1CN(C)CC1CC1 -16.1%
CN(C)C(=O)[C@H]1[C@H](CO)[C@H]2Cn3c(ccc(-c4ccc(F)cc4)c3=O)[C@@H]1N2CCc1ccccc1 8.22%
Cc1ccc(S(=O)(=O)N(C)C[C@@H]2OCCCC[C@@H](C)Oc3ccc(NS(=O)(=O)c4ccccc4)cc3C(=O)N([C@H](C)CO)C[C@H]2C)cc1 1.8%
COc1ccc(S(=O)(=O)N(C)C[C@H]2OCCCC[C@H](C)Oc3ccc(NS(=O)(=O)c4ccc(C)cc4)cc3C(=O)N([C@H](C)CO)C[C@@H]2C)cc1 31.8%
C[C@@H]1CN([C@@H](C)CO)C(=O)Cc2cc(NC(=O)Nc3ccccc3)ccc2O[C@H]1CN(C)S(=O)(=O)c1ccc(F)cc1 -30.5%
CCCC#Cc1ccc([C@H]2[C@H]3CN(S(=O)(=O)Cc4ccccc4)CCCCN3[C@H]2CO)cc1 -16.6%
